Screening results as filed in PubChem.
The full list was thinned out, with hits kept by preference.
Shh pathway inh = blocks Sonic Hedgehog signaling; inhibition, % (concentration not given with the values); Shh-LIGHT2 Gli-luciferase reporter, 30 h; actives 2.1% (n = 22,000);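 active = mean inhibition across valid replicates above about 65%, limit read from the data; inconclusive = mean under the limit, yet half or more replicates past it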;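 note: pathway switched on by Shh-conditioned medium diluted 1 in 25 in low serum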
MITF inhib = MITF inhibition; actives 0.28% (n = 37,000); TRPM1 promoter luciferase, luminescence, 24 h; inhibition, % (test concentration not listed); in the data active = inhibition above about 85%; inconclusive = no clear call, values can overlap the other calls; inactive = below about 68%;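 note: human melanocyte line stably carrying TRPM1 promoter luciferase reporter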
* hit, by the source's call; ? = inconclusive; · = no result shown.

SMILES	Shh pathway inh	MITF inhib
C[C@H](CO)N1C[C@H](C)[C@@H](CN(C)S(=O)(=O)c2ccc(Cl)cc2)Oc2c(NS(=O)(=O)c3cccs3)cccc2C1=O	-8	4
COc1ccc(NC(=O)Nc2ccc3c(c2)C(=O)N([C@H](C)CO)C[C@H](C)[C@H](CN(C)Cc2ccc4c(c2)OCO4)OCCCC[C@@H](C)O3)cc1	72*	17
C[C@@H]1O[C@@H](O[C@H]2[C@H](O[C@H]3CC[C@@]4(C)C(CC[C@]5(C)C4CC=C4[C@@H]6CC(C)(C)CC[C@]6(C(=O)O[C@@H]6O[C@H](CO[C@@H]7O[C@H](CO)[C@@H](O)[C@H](O)[C@H]7O)[C@@H](O)[C@H](O)[C@H]6O)CC[C@]45C)[C@]3(C)CO)OC[C@H](O)[C@@H]2O)[C@H](O)[C@H](O)[C@H]1O (stereo partly specified)	-2	0
CC/C=C\C/C=C\C/C=C\C/C=C\C/C=C\C/C=C\CCC(=O)O	-32	1
O=C(CSc1nc2ccccc2nc1N1CCOCC1)NCc1ccc2c(c1)OCO2	?	-5
CC(C)c1ccc(NCC(O)COc2ccc(Cl)c(Cl)c2)cc1 (stereo unspecified)	-46	1
COc1ccc(S(=O)(=O)Nc2cccc3c2O[C@@H](CN(C)CC2CCCCC2)[C@@H](C)CN([C@H](C)CO)C3=O)cc1	71*	2
FC(F)(F)c1cc(-c2ccc3ccccc3c2)no1	-33	-4
COC(=O)c1c(NC(=O)CSc2ncn[nH]2)sc2c1CCCC2	·	18
C[C@@H]1CN([C@H](C)CO)C(=O)Cc2cc(N(C)C)ccc2O[C@@H]1CN(C)S(=O)(=O)c1cccs1	69*	6
CCn1c2c(c3cc(Br)ccc31)CCCC2=O	8	-8
CC(=O)OC1COC(OC2C(O)C(C)OC(OC3C(OC4CCC5(C)C(CCC6(C)C5CC=C5C7CC(C)(C)CCC7(C(=O)O)CCC56C)C4(C)CO)OCC(O)C3O)C2O)C(O)C1OC(C)=O (stereo unspecified)	98*	39
C/C=C(/C)C(=O)O[C@@H]1c2cc(OC)c(OC)cc2-c2c(ccc(OC)c2OC)C[C@H]2C(=O)OC[C@H]12	3	4
Cc1noc(C)c1S(=O)(=O)Nc1ccc2c(c1)C(=O)N([C@H](C)CO)C[C@H](C)[C@H](CN(C)C(=O)Nc1ccc(C(F)(F)F)cc1)OCCCC[C@@H](C)O2	100*	54
Cc1nnc(Nc2cccc(Cl)c2C)s1	22	21
O=C(Cc1cccs1)N1c2ccccc2Sc2ccccc21	·	3
COc1cc2c(c(N)c1OC)C(=O)/C(=C/c1cc(C)c(O)c(C)c1)C2	84*	-1
CN1C(=O)c2ccccc2NC(=O)[C@]12O[C@@H]2c1cccc(O)c1	-15	5
O=C(Oc1ccc(C2SCCS2)cc1)C1CCCCC1	1	-27
Cn1c(SCCCN2C(=O)c3cccc4cccc(c34)C2=O)nnc1-c1ccncc1	·	-63
C/C=C/C/C=C/CCC(=O)[C@H]1O[C@H]1C(N)=O	78*	101*
Cc1noc(C)c1S(=O)(=O)Nc1ccc2c(c1)C(=O)N([C@H](C)CO)C[C@H](C)[C@@H](CN(C)C(=O)Nc1ccc(C(F)(F)F)cc1)OCCCC[C@@H](C)O2	11	25
CC(C)(C)N1C(=O)c2ccccc2C1=O	·	4
O=C(/C=C/c1ccccc1)Oc1ccccc1	·	8
COc1ccc(CN(C)C[C@@H]2OCCCC[C@@H](C)Oc3ccc(NS(=O)(=O)c4cccs4)cc3C(=O)N([C@H](C)CO)C[C@@H]2C)cc1	·	0
SMILES	Shh pathway inh	MITF inhib
C/C=C(/C)C(=O)O[C@H]1CC(C)(C)C[C@H]2C3=CCC4[C@@]5(C)CC[C@H](O[C@@H]6O[C@H](C(=O)O)[C@@H](O[C@@H]7O[C@H](CO)[C@H](O)[C@H](O)[C@H]7O[C@@H]7O[C@H](CO)[C@@H](O)[C@H](O)[C@H]7O)[C@H](O)[C@H]6O[C@@H]6O[C@@H](C)[C@H](O)[C@@H](O)[C@H]6O)C(C)(C)C5CC[C@@]4(C)[C@]3(C)C[C@@H](O)[C@@]12CO (stereo partly specified)	99*	92*
C[C@@H]1CN([C@H](C)CO)C(=O)c2cc(NC(=O)NC3CCCCC3)ccc2O[C@@H]1CN(C)Cc1ccc(Oc2ccccc2)cc1	91*	11
COc1ccc(Cl)cc1N(CC(=O)Nc1ccc(Br)cc1F)S(C)(=O)=O	·	6
CCOc1ccc(NC(=O)c2c(NC(=O)c3ccco3)sc3c2CCCCC3)cc1	·	22
O=C(c1ccccc1)N1CN(C2CCCCC2)Cc2c1sc1c2CCCC1	-34	9
COc1ccc(C=Nc2ccc(Br)cc2)cc1	69*	-14
COc1ccc(-c2csc3ncn(CC(=O)Nc4sc5c(c4C#N)CCC5)c(=O)c23)cc1OC	·	-16
C[C@@H]1CN([C@@H](C)CO)C(=O)Cc2cc(NC(=O)Nc3ccccc3)ccc2O[C@@H]1CN(C)Cc1ccc2c(c1)OCO2	-7	14
CC(C)NC(=O)Nc1ccc2c(c1)C(=O)N([C@H](C)CO)C[C@@H](C)[C@@H](CN(C)Cc1ccc(-c3ccccc3)cc1)O2	67*	-5
C=C1C(=O)O[C@H]2[C@H]1[C@@H](OC(=O)/C(C)=C/C)C(OC(C)=O)/C(C(=O)OC)=C\CC[C@@]1(C)O[C@H]21 (stereo partly specified)	-313	45
Cc1csc2sc(C=NCc3cccs3)c(C)c12	-4	-6
Nc1c(C(=O)c2ccc(Cl)cc2)oc2nc(-c3ccco3)cc(-c3cccs3)c12	·	1
O=C(CSc1nnc(-c2ccccc2O)n1-c1ccccc1)Nc1ccc(Cl)c(C(=O)O)c1	·	-20
COc1ccc(C(=O)Nc2ccc(C(O)(C(F)(F)F)C(F)(F)F)cc2)cc1	?	7
CC1CCC(C(C)C)C(NC(=O)c2cccc3ccccc23)C1 (stereo unspecified)	6	-8
Oc1ccc(/C=C/c2cc(O)cc(O)c2)cc1	?	101*
O=c1cc(O)c2sc3nc(-c4cccnc4)c4c(c3c2[nH]1)CCCC4	0	-1
Cc1onc(-c2ccccc2)c1C(=O)NCCCn1ccnc1	·	-9
Cc1ccc(C23CC4CC(CC(C(=O)NC5=NCCS5)(C4)C2)C3)cc1	-27	2
COc1cccc2c1C(=O)c1c(O)c3c(c(O)c1C2=O)C[C@@](O)(C(=O)CO)C[C@@H]3OC1CC(N)C(O)C(C)O1 (stereo partly specified)	83*	62
Cc1nc2n(c(=O)c1CCN1CCC(c3noc4cc(F)ccc34)CC1)CCCC2	-42	-9
COc1ccc(NC(=O)Nc2ccc3c(c2)C(=O)N([C@@H](C)CO)C[C@@H](C)[C@@H](CN(C)Cc2ccc(Oc4ccccc4)cc2)O3)cc1	94*	6
